This passage reports composite z-score and z-score results from PubChem BioAssay.

Experiment [1] has as its system Plasmodium falciparum Sir2 (PF13_0152, Sir2A). The experiment is described as follows: Plasmodium falciparum Sir2A binding compounds – biochemical, small-molecule microarray, 635 nm fluorescence, primary screen (AID 1098).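 Note: score merges spot fluorescence intensity with its signal-to-noise ratio.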 The following applies: fluorescence 635 nm, higher = more signal.
Experiment [2] can be described thus: probe aDKK1 binding to arrayed compounds – biochemical, biotinylated probe, 635/667 nm fluorescence, primary screen (AID 1099).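 Note: score merges 667nm spot fluorescence with signal to noise across triplicate slides.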 The following applies: small-molecule microarray, higher = more signal.
The nature of experiment [3]: probe aCHRDL2 binding to arrayed compounds – biochemical, biotinylated probe, 635/667 nm fluorescence, primary screen (AID 1100). The following applies: small-molecule microarray, higher = more signal.
Experiment [4] in a line: change in splice reporter luminescence, either direction, cell-based, HEK293, spliceosome inhibition project, primary screen (AID 1101).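 Note: HEK293 cells carrying a splicing-competent luciferase reporter gene; test concentration not given here.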 The following applies: HEK293 splicing luciferase reporter, 24 h, higher = more signal, called active from +8 up or from −8 down. A general note: A reporter such as luciferase makes a cellular process visible.
For experiment [5], the target named is Fibroblast growth factor 10 (Homo sapiens) (UniProt O15520). The experiment is described as follows: compounds binding fibroblast growth factor 10 – biochemical, small-molecule microarray, 635 nm fluorescence, primary screen (AID 1102). The following applies: FGF10 binding, fluorescence 635 nm, higher = more signal.
The subject of experiment [6] is glycogen synthase kinase-3 (GSK3A per assay name; protocol says GSK3B). Put plainly: compounds binding glycogen synthase kinase-3 – biochemical, small-molecule microarray, 635 nm fluorescence, GSK3A, primary screen (AID 1103). Note: the record names both GSK3A and GSK3B. The following applies: fluorescence 635 nm, higher = more signal.
In experiment [7] the target is Epidermal growth factor receptor (Homo sapiens) (UniProt P00533). The experiment is described as follows: compounds binding epidermal growth factor receptor – biochemical, small-molecule microarray, 635 nm fluorescence, primary screen (AID 1104).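 Note: score merges 667 nm emission intensity with spot signal to noise over triplicate slides.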 The following applies: EGFR binding, higher = more signal.
The target of experiment [8] is Follistatin-related protein 3 (Homo sapiens) (UniProt O95633). Put plainly: compounds binding follistatin-related protein 3 – biochemical, small-molecule microarray, 635 nm fluorescence, primary screen (AID 1105).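 Note: score merges emission near 667 nm and signal to noise per printed spot across three slides.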 The following applies: FSTL3 binding, higher = more signal.
The target in experiment [9] is Dickkopf-related protein 1 (Homo sapiens) (UniProt O94907). Put plainly: small molecules binding DKK1 protein – biochemical, small-molecule microarray, 635 nm fluorescence scan, primary screen (AID 1106).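 Note: score merges emission near 667 nm with signal to noise over three replicate slides.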 The following applies: higher = more signal.
Experiment [10] deals with Inhibin beta A chain (activin A). The experiment is described as follows: small molecules binding activin A – biochemical, small-molecule microarray, 635 nm fluorescence scan, primary screen (AID 1107).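 Note: mouse activin A protein probed at 4.33 µg/mL on printed slides; score merges bound-protein fluorescence near 667 nm with spot signal-to-noise.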 The following applies: INHBA, higher = more signal.
Experiment [11] deals with Human papillomavirus type 1a protein E7 (residues 44-93). Put plainly: small molecules binding HPV E7 44-93 – biochemical, small-molecule microarray, residues 44-93, 635 nm fluorescence, primary screen (AID 1108).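 Note: E7 fragment applied at 1 µg/mL in TBST for 1 h at 4 C; score combines spot fluorescence with its signal to noise ratio.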 The following applies: fluorescence 635 nm, higher = more signal.
A short description of experiment [12]: hepatitis C replication reporter changes, two-sided – Huh7 cells, luciferase reporter, HCV replication inhibitor project, primary screen (AID 1109).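 Note: huh7 hepatoma cells harbouring a luciferase neomycin HCV replicon reporter; luciferase luminescence as measure of HCV replicon replication; test concentration not given here.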 The following applies: Huh7 HCV replicon luciferase reporter, 48 h; higher = more signal.
Experiment [13] deals with Left-right determination factor 2 (Homo sapiens) (UniProt O00292). Put plainly: small molecules binding LEFTY2 protein – biochemical, small-molecule microarray, 635 nm fluorescence scan, primary screen (AID 1110). The following applies: higher = more signal.
Experiment [14] deals with Calmodulin-1 (Homo sapiens) (UniProt P0DP23). Put plainly: small molecules binding calmodulin-1 with EGTA – biochemical, small-molecule microarray, Cy5-labelled CALM1, profiling panel (AID 1111).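 Note: labelled calmodulin applied in Tris saline Tween buffer holding calcium plus EGTA and DTT.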 The following applies: Cy5-CALM1 binding fluorescence, higher = more signal.
The target is the same in experiment [15]. The experiment is described as follows: small molecules binding Ca-loaded calmodulin-1 – biochemical, small-molecule microarray, Cy5-labelled CALM1, plus calcium, artefact control for SMM control-protein annotation, profiling panel (AID 1112).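 Note: score merges spot fluorescence with signal to noise from triplicate slides.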 The following applies: Cy5-CALM1 binding fluorescence, higher = more signal.
The nature of experiment [16]: probe aWnt5a binding to arrayed compounds – biochemical, biotinylated probe, 635/667 nm fluorescence, primary screen (AID 1113).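 Note: score merges 667 nm fluorescence intensity with signal-to-noise per printed feature.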 The following applies: small-molecule microarray, higher = more signal.
The nature of experiment [17]: probe aShh binding to arrayed compounds – biochemical, biotinylated probe, 635/667 nm fluorescence, primary screen (AID 1114).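 Note: probe is biotin-labelled aShh protein from a stem cell growth factor screen; measures binding of labelled protein to compounds printed on the slide; score merges feature fluorescence at 667 nm with signal-to-noise.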 The following applies: small-molecule microarray, higher = more signal.
A short description of experiment [18]: probe aNog binding to arrayed compounds – biochemical, biotinylated probe, 635/667 nm fluorescence, primary screen (AID 1115).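 Note: probe is biotinylated aNog protein used at 0.15 µg/mL for 1 h at 4 C; z-score combines 667 nm fluorescence of each spot with its signal to noise.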 The following applies: small-molecule microarray, higher = more signal.
The target in experiment [19] is Torsin-1A-interacting protein 1 (Homo sapiens) (UniProt Q5JTV8). The experiment is described as follows: compound microarray binding of lysate hLAP1 – cell lysate, small-molecule microarray, COS7 lysate, 635/667 nm fluorescence, primary screen (AID 1116). The following applies: 635 nm fluorescence, higher = more signal.
In experiment [20] the target is Alpha-bungarotoxin (Bungarus multicinctus) (UniProt P60615). The experiment is described as follows: compounds binding labelled alpha-BTX control protein – biochemical, small-molecule microarray, Alexa647 label, 635/667 nm fluorescence, artefact control for SMM control protein annotation, profiling panel (AID 1117). The following applies: alpha-BTX-A647 binding fluorescence, higher = more signal.

Activity calls are given as the source filed them.

Chain of Follistatin-related protein 3 (Homo sapiens) (O95633 whole entry, looked up): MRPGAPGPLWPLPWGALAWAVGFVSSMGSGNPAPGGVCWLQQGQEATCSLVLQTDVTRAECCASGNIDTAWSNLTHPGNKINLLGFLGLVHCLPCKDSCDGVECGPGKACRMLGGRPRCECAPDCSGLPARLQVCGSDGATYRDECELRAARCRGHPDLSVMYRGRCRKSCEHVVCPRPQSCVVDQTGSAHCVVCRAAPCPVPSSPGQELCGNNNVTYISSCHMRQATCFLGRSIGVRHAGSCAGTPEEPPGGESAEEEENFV
Chain of Left-right determination factor 2 (Homo sapiens) (O00292 whole entry, looked up): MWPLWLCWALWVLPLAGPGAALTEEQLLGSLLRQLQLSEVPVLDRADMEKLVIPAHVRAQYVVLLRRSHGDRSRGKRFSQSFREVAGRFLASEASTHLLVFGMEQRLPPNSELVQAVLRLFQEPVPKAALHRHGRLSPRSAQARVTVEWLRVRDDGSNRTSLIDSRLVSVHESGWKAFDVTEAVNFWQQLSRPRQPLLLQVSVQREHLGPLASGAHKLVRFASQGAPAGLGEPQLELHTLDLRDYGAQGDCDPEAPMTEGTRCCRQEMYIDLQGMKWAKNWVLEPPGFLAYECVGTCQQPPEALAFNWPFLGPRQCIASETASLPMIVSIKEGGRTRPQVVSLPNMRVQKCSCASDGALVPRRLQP
Chain of Fibroblast growth factor 10 (Homo sapiens) (O15520 whole entry, looked up): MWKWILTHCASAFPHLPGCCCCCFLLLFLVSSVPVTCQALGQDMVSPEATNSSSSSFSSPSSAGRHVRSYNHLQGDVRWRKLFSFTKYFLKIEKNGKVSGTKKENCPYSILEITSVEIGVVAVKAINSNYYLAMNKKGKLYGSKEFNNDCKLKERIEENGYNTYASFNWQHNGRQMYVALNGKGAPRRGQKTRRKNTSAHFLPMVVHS
Chain of Torsin-1A-interacting protein 1 (Homo sapiens) (Q5JTV8 whole entry, looked up): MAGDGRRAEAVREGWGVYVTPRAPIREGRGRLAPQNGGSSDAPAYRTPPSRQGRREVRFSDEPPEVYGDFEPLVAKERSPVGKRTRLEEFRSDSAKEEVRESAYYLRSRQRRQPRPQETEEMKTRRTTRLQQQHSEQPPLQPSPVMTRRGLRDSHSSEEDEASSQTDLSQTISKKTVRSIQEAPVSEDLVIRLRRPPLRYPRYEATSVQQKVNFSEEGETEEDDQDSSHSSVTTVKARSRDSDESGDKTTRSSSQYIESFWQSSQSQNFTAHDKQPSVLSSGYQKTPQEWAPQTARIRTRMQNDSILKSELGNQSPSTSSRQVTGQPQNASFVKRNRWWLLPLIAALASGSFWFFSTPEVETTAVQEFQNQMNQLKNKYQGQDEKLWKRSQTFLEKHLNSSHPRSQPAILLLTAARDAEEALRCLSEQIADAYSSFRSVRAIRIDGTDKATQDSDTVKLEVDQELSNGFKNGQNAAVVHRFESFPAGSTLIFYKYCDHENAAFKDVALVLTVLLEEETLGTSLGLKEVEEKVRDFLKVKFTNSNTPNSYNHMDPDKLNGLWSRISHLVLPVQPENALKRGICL
Chain of Epidermal growth factor receptor (Homo sapiens) (P00533 whole entry, looked up): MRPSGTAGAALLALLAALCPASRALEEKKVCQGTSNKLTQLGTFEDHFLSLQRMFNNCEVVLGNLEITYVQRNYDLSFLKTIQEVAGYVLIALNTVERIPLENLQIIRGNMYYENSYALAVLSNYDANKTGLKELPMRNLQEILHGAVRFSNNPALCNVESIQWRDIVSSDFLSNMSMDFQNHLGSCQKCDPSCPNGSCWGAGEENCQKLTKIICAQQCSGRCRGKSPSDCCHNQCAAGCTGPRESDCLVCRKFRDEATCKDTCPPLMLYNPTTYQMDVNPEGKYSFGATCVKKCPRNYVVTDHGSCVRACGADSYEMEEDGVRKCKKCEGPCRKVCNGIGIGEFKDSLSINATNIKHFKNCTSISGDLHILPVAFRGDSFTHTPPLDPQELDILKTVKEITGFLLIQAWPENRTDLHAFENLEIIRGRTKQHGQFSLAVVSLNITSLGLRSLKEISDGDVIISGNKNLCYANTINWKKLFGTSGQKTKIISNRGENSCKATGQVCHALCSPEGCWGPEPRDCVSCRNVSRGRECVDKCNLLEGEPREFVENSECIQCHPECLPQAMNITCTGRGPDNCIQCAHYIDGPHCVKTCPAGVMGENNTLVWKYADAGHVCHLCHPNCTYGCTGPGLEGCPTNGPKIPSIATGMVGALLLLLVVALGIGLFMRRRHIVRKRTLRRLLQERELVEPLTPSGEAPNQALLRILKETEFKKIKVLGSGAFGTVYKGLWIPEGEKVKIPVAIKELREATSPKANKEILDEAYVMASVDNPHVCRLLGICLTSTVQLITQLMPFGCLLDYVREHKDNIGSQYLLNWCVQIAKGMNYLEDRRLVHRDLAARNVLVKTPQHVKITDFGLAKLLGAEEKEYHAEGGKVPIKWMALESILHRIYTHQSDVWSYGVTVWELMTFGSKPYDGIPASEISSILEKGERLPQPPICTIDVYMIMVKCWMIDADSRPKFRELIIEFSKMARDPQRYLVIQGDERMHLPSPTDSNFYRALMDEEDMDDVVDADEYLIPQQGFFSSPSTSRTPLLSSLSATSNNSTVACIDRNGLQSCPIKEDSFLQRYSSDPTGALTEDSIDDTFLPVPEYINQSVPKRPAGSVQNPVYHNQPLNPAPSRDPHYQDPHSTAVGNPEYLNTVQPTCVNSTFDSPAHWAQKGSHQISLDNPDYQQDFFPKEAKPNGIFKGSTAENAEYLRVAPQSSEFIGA
Chain of Alpha-bungarotoxin (Bungarus multicinctus) (P60615 whole entry, looked up): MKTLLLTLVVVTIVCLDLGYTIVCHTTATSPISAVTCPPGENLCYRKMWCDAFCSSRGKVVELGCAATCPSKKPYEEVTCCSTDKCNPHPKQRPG
Chain of Dickkopf-related protein 1 (Homo sapiens) (O94907 whole entry, looked up): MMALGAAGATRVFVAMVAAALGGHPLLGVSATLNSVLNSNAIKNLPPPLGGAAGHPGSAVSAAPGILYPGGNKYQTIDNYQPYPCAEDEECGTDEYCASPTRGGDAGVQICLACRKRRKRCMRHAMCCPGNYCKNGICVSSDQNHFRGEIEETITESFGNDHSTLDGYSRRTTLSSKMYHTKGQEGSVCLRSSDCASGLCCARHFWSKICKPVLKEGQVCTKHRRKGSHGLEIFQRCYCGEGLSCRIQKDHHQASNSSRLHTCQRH

With `CC(C)C[C@@H]1NC(=O)[C@H]2C[C@@H](C(=O)O)[C@@H](c3cccc(OCCO)c3)N2C1=O`, the composite z-score in experiment [1] was found to be 0.524; in [2] it was 0.0083; in experiment [3], 0.677; in experiment [5], 0.0039; in experiment [6] it was 0.969; in [7], 0.193. The composite z-score in experiment [8] was 1.2; in experiment [9], 1.11; in experiment [10], 1.19; in experiment [11], -0.239; in experiment [13], 0.779; in experiment [14], -0.418. Moreover, the composite z-score in [15] was -0.2; in [16], -0.0704; in experiment [17], -0.0289; in experiment [18], -0.0503; in experiment [19], 0.884; in experiment [20] it was 0.209. Further, the z-score was 0.256 (inactive) in [4] and 2.62 in [12].
As for `COCCOC(=O)N1C(=O)[C@@]2(c3cc(C#CCNC(N)=O)ccc31)[C@H](C(N)=O)[C@H]1C(=O)O[C@H](c3ccccc3)[C@H](c3ccccc3)N1[C@@H]2c1ccc(O)cc1`, the composite z-score was 0.92 in [1]; 0.554 in [2]; 0.614 in experiment [3]; 0.149 in experiment [5]; -0.575 in experiment [6]; -0.278 in experiment [7]. In addition, the composite z-score was -0.239 in experiment [8]; 0.0656 in [9]; 0.676 in [10]; -0.109 in experiment [11]; -0.0417 in experiment [13]; 0.062 in experiment [14]. Further, the composite z-score in experiment [15] was 0.662; in [16], -0.0384; in experiment [17], 0.288; in experiment [18], -0.0245; in experiment [19] it was 0.0743; in [20], -0.285. For the same compound, the values for the z-score in experiment [4] and in experiment [12] were 0.359 (inactive) and 0.494, respectively.
`CN1C(=O)C2C=CC(C(O)c3ccc(I)cc3)N(N(c3ccccc3)c3ccccc3)C2C1=O` (stereo not given): the composite z-score is 0.727 in experiment [1]; -0.0078 in experiment [2]; 0.914 in experiment [3]; -0.841 in experiment [5]; -0.487 in experiment [6]; -0.882 in experiment [7]. The composite z-score is -0.309 in experiment [8]; -0.421 in experiment [9]; 1.32 in experiment [10]; -0.802 in experiment [11]; -0.953 in experiment [13]; 0.95 in [14]. The composite z-score was -0.0638 in experiment [15]; -0.0735 in experiment [16]; 0.0469 in experiment [17]; 0.878 in experiment [18]; -0.119 in [19]; 0.98 in experiment [20]. For the same compound, the z-score in experiment [4] is 1.19 (inactive); in [12] it was -1.55.
Consider `C=CCNC(=O)[C@H]1[C@@H]2C(=O)O[C@@H](c3ccccc3)[C@@H](c3ccccc3)N2[C@@H](c2ccc(O)cc2)[C@]12C(=O)N(C(=O)OCCOC)c1ccc(C#Cc3ccc(OC)cc3)cc12`, for which the composite z-score in experiment [1] is 1.21; in experiment [2] it was -0.0387; in experiment [3] it was 0.478; in experiment [5], 0.88; in [6], 1.08; in [7] it was 0.215. Further, the composite z-score worked out at 0.448 in [8]; 0.211 in experiment [9]; 0.794 in experiment [10]; 1.33 in experiment [11]; 0.254 in experiment [13]; 1.38 in experiment [14]. Moreover, the composite z-score was -0.0807 in experiment [15]; -0.001 in experiment [16]; 0.229 in experiment [17]; -0.477 in [18]; 0.42 in experiment [19]; 0.286 in experiment [20]. Further, the z-score in [4] was -0.294 (inactive); in experiment [12], -1.09.
`CCCCCCc1nc(-c2ccc(OC)nc2)c(C)c2c1[Si](C(C)C)(C(C)C)OC2`: the composite z-score was -0.299 in experiment [1]; -0.202 in [2]; -0.358 in [3]; -0.168 in experiment [5]; -0.264 in experiment [6]; 0.218 in [7]. In addition, the composite z-score in experiment [8] was 0.565; in experiment [9] it was 1.03; in experiment [10] it was 0.444; in experiment [11], -0.329; in experiment [13] it was 0.445; in experiment [14], -0.0398. The composite z-score in experiment [15] is -0.257; in [16], -0.0462; in [17], -0.154; in experiment [18] it was -0.129; in experiment [19], -0.391; in experiment [20], -0.304. For the same compound, the z-score in experiment [4] was -2 (inactive); in [12], -0.603.
For `C=C[C@H](OC)[C@@H](O)c1ccc(OC)c(O)c1`, the composite z-score is 0.352 in [1]; -0.464 in [2]; 0.37 in experiment [3]; -0.928 in experiment [5]; -1.3 in experiment [6]; -1.14 in [7]. The composite z-score in [8] is -1.91; in experiment [9] it was -1.29; in experiment [10], -1.28; in [11], -1.25; in experiment [13], -1.77; in [14], -1.06. Moreover, the composite z-score is -0.597 in experiment [15]; -0.0981 in experiment [16]; -0.0035 in [17]; -0.326 in experiment [18]; -0.435 in experiment [19]; -0.646 in experiment [20]. The z-score in experiment [4] is 0.772 (inactive); in experiment [12], 0.622.
